From PubChem
This is one part of a sample in which hits are shown more often than they occur.
Sa growth inh: blocks Staphylococcus aureus growth. S. aureus RN4220 growth, OD600, 20 h, 42 °C; active compounds read low. relative growth, % (no concentration beside the values). hit rate 0.53% among 170,000. AID 720641;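 active means relative growth at most 50% at the other temperature and 20+ points below 30 °C, or under 10% at both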
Sa helicase inh: blocks Staphylococcus aureus DNA helicase. purified S. aureus helicase, fluorescence unwinding assay. inhibition, % (test concentration not listed). hit rate 0.05% among 120,000; in the data active means inhibition above about 25%, passing the limit was not always enough;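 further: 0% = mean of negative control wells and 100% = mean of positive control wells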
Active calls of the source: *; . = not tested or not shown.

SMILES | Sa growth inh | Sa helicase inh
Cc1ccccc1CS(=O)(=O)c1ncc(Cl)c(C(=O)Nc2nnc(C(C)C)s2)n1 | 5.7* | .
CCn1c(O)c(N=NC(=O)Nc2ccc(Cl)c(Cl)c2)c2ccccc21 | -0.8* | 13
c1ccc(Nc2nc3nonc3nc2Nc2ccccc2)cc1 | -1.6* | -8
Oc1c(I)cc2oc3c(c2c1C=NCc1ccncc1)CCCC3 | 78 | -71
c1nc(NC2CCCC2)c2c3c(sc2n1)CCC3 | 107 | -3
O=C(Cc1ccccc1)Oc1cccc2cccnc12 | . | 21
O=C1/C(=C/c2cccnc2)CCCC/C1=C\c1cccnc1 | . | -16
CCC(CC)c1nnc(NC(=O)c2cccs2)s1 | 87 | 10
O=C1C=CC(=O)N1c1cccc2ccccc12 | 91 | 10
Cc1ccc(C(c2c(O)ccc3ccccc23)N2CCOCC2)o1 (configuration not stated) | -0.6* | 10
COc1cccc(C(N)=O)c1OC(=O)COc1ccc(Br)cc1 | 114 | 15
CCC1OC(=O)[C@H](C)C(=O)[C@H](C)[C@@H](OC2O[C@H](C)C[C@H](N(C)C)[C@H]2O)[C@](C)(OC)C[C@@H](C)C(=O)[C@H](C)[C@H]2N(CCCCn3cnc(-c4cccnc4)c3)C(=O)OC12C (some centres not stated) | -1.0* | .
c1ccc(-c2ccc3ccccc3n2)nc1 | 63 | -5
CCC(=O)N(CCC(c1ccccc1)C1CCOC(C)(C)C1)Cc1ccc(OC)cc1 (configuration not stated) | 64 | 16
c1ccc(Cn2c(SCCOc3ccccc3)nnc2-c2ccco2)cc1 | 76 | 20
CN(C1CCCCC1)S(=O)(=O)c1ccc(C(=O)Nc2ccccc2)cc1 | . | 13
O=C(C(F)F)N1CCN(c2ccccc2)CC1 | 111 | 10
CN(C)c1cc(NC(=O)Nc2ccccc2)c2ccccc2n1 | 0.0* | 31
Oc1cc2c(cc1C(c1ccc(C(F)(F)F)cc1)N1CCN(c3ccccc3)CC1)OCO2 (configuration not stated) | -0.7* | 0
CCn1c(SCC(=O)OCC(=O)N=c2sccn2Cc2ccc(C)cc2)nnc1-c1ccco1 | 77 | -13
Clc1cc2c(c3ncccc13)OCN(CC1CCCO1)C2 (configuration not stated) | 1.0* | -13
Cc1nn(-c2ccccc2)c2sc(C(=O)N(C)C(C)C(O)c3ccccc3)cc12 (configuration not stated) | 140 | -15
CCN(CC)C(=O)c1sc(NC(=S)N(C)Cc2cn(CC)nc2C)c(C(=O)OC)c1C | 0.8* | 4
CSc1ncc(Cl)c(C(=O)NCc2ccccc2)n1 | 102 | 8
Cc1nc2[nH]c(=O)[nH]c(=O)c2s1 | 101 | -4
SMILES | Sa growth inh | Sa helicase inh
c1cncc(C2=Nc3ccccc3C(c3cccnc3)=NN2)c1 | 89 | 6
N#C/C(=C\c1ccc(N2CCCC2)o1)c1ccccc1 | 77 | -134
Nc1nnc2c(Nc3ccccc3)nc3nonc3n12 | 98 | -1
CCOc1nc2cccnc2n(CC(=O)Nc2ccccc2C(F)(F)F)c1=O | 86 | 7
COc1cc(/C=N/NC(=O)c2cc(-c3cccn3C)n[nH]2)cc(OC)c1OC | -0.2* | 32
O=C(O)CN1Cc2ccccc2C1 | 99 | 10
CN(C1=CC(=O)c2ccccc2C1=O)c1ccccc1 | . | -4
O=C(Nc1ccc(SC(F)(F)F)cc1)n1ccc(C(F)(F)F)n1 | 4.9* | .
C=CCN(CC=C)Cn1[nH]c(-c2cccs2)nc1=S | 38* | -3
COc1ccc(-c2noc(CC(=O)NCCCN3C(C)CCCC3C)n2)cc1 (configuration not stated) | 101 | 10
COc1ccc(-c2nn(-c3ccccc3)cc2CSC(=N)N)cc1OC | 38 | 14
CCNC(=O)c1ccc(-n2c(C)ccc2C)cc1 | 112 | 29*
CCOc1ccc2c(c1)s/c(=N\C(=S)NC(=O)CN1C(=O)CCC1=O)n2C | 109 | 19
CCN(CC)c1ccc2c(N3CCCCC3)cc(=O)oc2c1 | 2.1* | -10
CS(=O)(=O)c1ccccc1C(=O)Nc1nnc(-c2ccc(Cl)cc2)o1 | 22 | 8
CC1=NC(C(F)(F)F)(C(F)(F)F)C2=C(CC(C)(C)CC2=O)N1C(C)c1ccccc1 (configuration not stated) | 106 | 12
CS(=O)(=O)c1ccc(C(O)[C@H](CF)NC(=O)C(Cl)Cl)cc1 (some centres not stated) | -0.8* | .
CC(NC(=O)C1CCN(C(=O)c2cc3sccc3n2C)CC1)C12CC3CC(CC(C3)C1)C2 (configuration not stated) | 93 | 2
O=C(NCc1cccnc1)c1ccc(Br)cc1 | . | 18
CCCCCC1C(O)CCC1CC(=O)NN (configuration not stated) | 86 | 33
COc1cc(C(=O)N(C)c2ccccc2)cc(OC)c1OC | 99 | 18
Cc1ccc(Nc2cc(=O)[nH]c(=O)[nH]2)cc1C | 8.5* | .
CCn1cc(C(=O)NCc2cccnc2)c(=O)c2cc(S(=O)(=O)N3CCCC3)ccc21 | 106 | -21
CC1=C/C(=N/Nc2nc3ccccc3[nH]2)CC(C)(C)C1 | -0.4* | 15
O=C(COc1ccc2c3c(c(=O)oc2c1)CCC3)OCc1ccccc1 | . | 13
SMILES | Sa growth inh | Sa helicase inh
CCc1ccc[n+](OC(=O)N(CC)CC)c1 | 0.1* | 15
CC(C)(C)OC(=O)N/N=C/c1cccc(O)c1 | 116 | 16
CCOC(=O)c1cn2c3c(c(F)c(F)cc3c1=O)OCC2C (configuration not stated) | 101 | -14
CC(C)c1ccc(-c2ncc(CSc3nnc(CN4CCCCCC4=O)o3)s2)cc1 | 86 | -1
Cc1ccc(Cl)cc1N1CCN(C(=O)Cn2nc(C)c3sc4ccccc4c3c2=O)CC1 | 114 | .
CCCCN1COc2c(cc(Cl)c3cccnc23)C1 | 1.0* | 8
Cc1cccc2nc(-c3ccco3)c(Nc3ccc4c(c3)OCO4)n12 | 111 | .
COc1ccc2cc(CN(Cc3cccnc3)Cc3nnnn3Cc3ccc(F)cc3)c(=O)[nH]c2c1 | 100 | 1
CC(C)CS(=O)(=O)c1oc(-c2ccc(F)cc2)nc1S(=O)(=O)c1ccccc1 | 1.0* | .
CCN1C(=O)/C(=C\c2ccc(-c3ccc(Cl)c(C(=O)O)c3)o2)SC1=S | -0.7* | -80
CC(Sc1nncn1C)C(=O)Nc1ccc(Cl)cc1 (configuration not stated) | 109 | -14
COc1cc(CC(=O)OCC(N)=O)cc(OC)c1OC | 96 | -14
Cc1nn(CC(=O)NC2CCCC2)c(=O)c2cccn12 | 83 | 4
CCN1CCc2c(OC)cccc2C1=O | 94 | 4
Cc1cccc(NS(=O)(=O)c2ccc3c(c2)CC(C)N3C(=O)C2CC2)c1 (configuration not stated) | 91 | -11
Cc1ccc(Cl)cc1N1CCN(Cn2sc3ccccc3c2=O)CC1 | -0.4* | 2
CNC(=O)c1c(C)nc(SCC(=O)N2CCCC2=O)c(C#N)c1-c1ccco1 | 96 | 0
N#C/C(=C/c1ccccc1)c1cccc(C#N)c1 | 110 | 10
Cc1n[nH]c(C)c1CCC(=O)O | 108 | 5
COc1cc(Cc2cnc(N)nc2N)cc(OC)c1OC | -1.0* | .
O=C1c2ccccc2C(=O)c2c1oc1c3c(ccc21)OCN(C1CCS(=O)(=O)C1)C3 (configuration not stated) | 7.6* | 27
Cc1ccc(C2=NN(C(=O)COc3cccc(-n4cnnn4)c3)C(c3ccco3)C2)cc1 (configuration not stated) | 84 | 21
O=S(=O)(Nc1ccc(Cl)cc1OC(F)(F)F)C(F)(F)F | 9.5* | 19
O=C1COc2ccc(-c3csc(=Nc4ccc(F)cc4)n3/N=C/c3ccc(O)c(O)c3)cc2N1 | 56 | 17
COc1ccc(OC(=O)c2cc(-c3ccc4c(c3)OCCO4)on2)cc1 | 97 | .
O=S(c1c(F)c(F)c(F)c(F)c1F)c1c(F)c(F)c(F)c(F)c1F | 0.7* | 21
Cc1ccc(C)c(CSc2nnc(C)n3c2cc2occc23)c1 | 112 | -3
CCOC(=O)Cc1c[nH]c2ccccc12 | 95 | 4
